# Assay results from the supplement of paper PMC8728848.
# The sample as a whole holds a higher share of the strongest signals than the screen did.
# B1: CBP21 (Serratia marcescens), O83009 (protein)
# chain: MNKTSRTLLSLGLLSAAMFGVSQQANAHGYVESPASRAYQCKLQLNTQCGSVQYEPQSVEGLKGFPQAGPADGHIASADKSTFFELDQQTPTRWNKLNLKTGPNSFTWKLTARHSTTSWRYFITKPNWDASQPLTRASFDLTPFCQFNDGGAIPAAQVTHQCNIPADRSGSHVILAVWDIADTANAFYQAIDVNLSK
# B2: AFL (Aspergillus fumigatus), Q4WW81 (protein)
# chain: STPGAQQVLFRTGIAAVNLTNHLRVYFQDVYGSIRESLYEGSWANGTEKNVIGNAKLGSPVAATSKELKHIRVYTLTEGNTLQEFAYDSGTGWYNGGLGGAKFQVAPYSRIAAVFLAGTDALQLRIYAQKPDNTIQEYMWNGDGWKEGTNLGGALPGTGIGATSFRYTDYNGPSIRIWFQTDDLKLVQRAYDPHKGWYPDLVTIFDRAPPRTAIAATSFGAGNSSIYMRIYFVNSDNTIWQVCWDHGKGYHDKGTITPVIQGSEVAIISWGSFANNGPDLRLYFQNGTYISAVSEWVWNRAHGSQLGRSALPPA
# Tests used:
# Assay in all cases: glycan array binding signal (z-score within array); higher = stronger binding
# Details in all cases: glycan notation: IUPAC condensed, linker removed
# [1] = target: Fuc(a1-2)Gal(b1-3)GlcNAc(b1-2)Man(a1-3)[Fuc(a1-2)Gal(b1-3)GlcNAc(b1-2)Man(a1-6)]Man(b1-4)GlcNAc(b1-4)GlcNAc
# Method in brief: (§1)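 Glycan array binding is given as a within-array Z-score, which can be read as non-binding when negative. The arrays, 3228 of them, came from the Consortium for Functional Glycomics database and were retained only where the protein sequence was available. Z-scores were averaged across arrays of the same protein sequence at different concentrations or buffers and across linkers.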
# [2] = target: Fuc(a1-2)Gal(b1-4)GlcNAc6S
# Method in brief: as §1
# [3] = target: Fuc(a1-2)Gal(b1-4)[Fuc(a1-3)]GlcNAc(b1-2)[Fuc(a1-2)Gal(b1-4)[Fuc(a1-3)]GlcNAc(b1-4)]Man(a1-3)[Fuc(a1-2)Gal(b1-4)[Fuc(a1-3)]GlcNAc(b1-2)Man(a1-6)]Man(b1-4)GlcNAc(b1-4)GlcNAc
# Method in brief: as §1
# [4] = target: Fuc(a1-2)Gal(b1-4)[Fuc(a1-3)]GlcNAc(b1-3)Gal(b1-4)[Fuc(a1-3)]GlcNAc(b1-3)Gal(b1-4)[Fuc(a1-3)]GlcNAc
# Method in brief: as §1
# [5] = target: Fuc(a1-2)Gal6S(b1-3)GlcNAc
# Method in brief: as §1
# [6] = target: Fuc(a1-2)[Gal(a1-3)]Gal(b1-4)GlcNAc(b1-3)[Fuc(a1-2)[Gal(a1-3)]Gal(b1-4)GlcNAc(b1-6)]GalNAc
# Method in brief: as §1
# [7] = target: Fuc(a1-2)[GalNAc(a1-3)]Gal(b1-4)Glc
# Method in brief: as §1
# [8] = target: Fuc(a1-2)[GalNAc(a1-3)]Gal(b1-4)GlcNAc(b1-2)Man(a1-3)[Fuc(a1-2)[GalNAc(a1-3)]Gal(b1-4)GlcNAc(b1-2)Man(a1-6)]Man(b1-4)GlcNAc(b1-4)[Fuc(a1-6)]GlcNAc
# Method in brief: as §1
# [9] = target: Fuc(a1-3)[Gal(b1-4)]GlcNAc(b1-2)Man(a1-3)[Fuc(a1-3)[Gal(b1-4)]GlcNAc(b1-2)Man(a1-6)]Man(b1-4)GlcNAc(b1-4)GlcNAc
# Method in brief: as §1
# [10] = target: Fuc(a1-3)[Gal(b1-4)]GlcNAc(b1-3)Gal(b1-4)[Fuc(a1-3)]GlcNAc(b1-3)Gal(b1-4)[Fuc(a1-3)]GlcNAc
# Method in brief: as §1
# [11] = target: Fuc(a1-3)[Gal(b1-4)]GlcNAc(b1-3)GalNAc
# Method in brief: as §1
# Gal(a1-3)Gal = target: Gal(a1-3)Gal
# Method in brief: as §1
# [12] = target: Gal(b1-3)GalNAc(a1-3)[Fuc(a1-2)]Gal(b1-4)Glc
# Method in brief: as §1
# Gal(b1-3)GlcNAc = target: Gal(b1-3)GlcNAc
# Method in brief: as §1
# [13] = target: Gal(b1-3)GlcNAc(a1-3)Gal(b1-4)GlcNAc
# Method in brief: as §1
# [14] = target: Gal(b1-3)GlcNAc(b1-3)Gal(b1-4)GlcNAc(b1-2)[Gal(b1-3)GlcNAc(b1-3)Gal(b1-4)GlcNAc(b1-6)]Man(a1-6)[Gal(b1-3)GlcNAc(b1-3)Gal(b1-4)GlcNAc(b1-2)Man(a1-3)]Man(b1-4)GlcNAc(b1-4)[Fuc(a1-6)]GlcNAc
# Method in brief: as §1
# [15] = target: Gal(b1-4)GlcNAc(b1-3)Gal(b1-4)GlcNAc(b1-3)Gal(b1-4)GlcNAc(b1-2)Man(a1-3)[Gal(b1-4)GlcNAc(b1-3)Gal(b1-4)GlcNAc(b1-3)Gal(b1-4)GlcNAc(b1-2)Man(a1-6)]Man(b1-4)GlcNAc(b1-4)[Fuc(a1-6)]GlcNAc
# Method in brief: as §1
# [16] = target: Gal(b1-4)GlcNAc(b1-3)Gal(b1-4)GlcNAc(b1-3)Gal(b1-4)GlcNAc(b1-3)Gal(b1-4)GlcNAc(b1-3)Gal(b1-4)GlcNAc(b1-2)[Gal(b1-4)GlcNAc(b1-3)Gal(b1-4)GlcNAc(b1-3)Gal(b1-4)GlcNAc(b1-3)Gal(b1-4)GlcNAc(b1-3)Gal(b1-4)GlcNAc(b1-6)]Man(a1-6)[Gal(b1-4)GlcNAc(b1-3)Gal(b1-4)GlcNAc(b1-3)Gal(b1-4)GlcNAc(b1-3)Gal(b1-4)GlcNAc(b1-3)Gal(b1-4)GlcNAc(b1-2)Man(a1-3)]Man(b1-4)GlcNAc(b1-4)[Fuc(a1-6)]GlcNAc
# Method in brief: as §1
# [17] = target: Gal(b1-4)GlcNAc(b1-3)Gal(b1-4)GlcNAc(b1-3)Gal(b1-4)GlcNAc(b1-3)Gal(b1-4)GlcNAc(b1-3)Gal(b1-4)GlcNAc(b1-3)Gal(b1-4)GlcNAc(b1-2)Man(a1-3)[Gal(b1-4)GlcNAc(b1-3)Gal(b1-4)GlcNAc(b1-3)Gal(b1-4)GlcNAc(b1-3)Gal(b1-4)GlcNAc(b1-3)Gal(b1-4)GlcNAc(b1-3)Gal(b1-4)GlcNAc(b1-2)Man(a1-6)]Man(b1-4)GlcNAc(b1-4)GlcNAc
# Method in brief: as §1
# [18] = target: Gal(b1-4)GlcNAc(b1-3)Gal(b1-4)[Fuc(a1-3)]GlcNAc(b1-3)Gal(b1-4)[Fuc(a1-3)]GlcNAc
# Method in brief: as §1
# Gal(b1-6)Gal = target: Gal(b1-6)Gal
# Method in brief: as §1
# Gal3S(b1-4)GlcNAc = target: Gal3S(b1-4)GlcNAc
# Method in brief: as §1
# Gal3S6S(b1-4)GlcNAc = target: Gal3S6S(b1-4)GlcNAc
# Method in brief: as §1
# Gal6S(b1-4)Glc = target: Gal6S(b1-4)Glc
# Method in brief: as §1
# GalNAc(b1-3)GalNAc = target: GalNAc(b1-3)GalNAc
# Method in brief: as §1
# GalNAc(b1-3)GlcNAc = target: GalNAc(b1-3)GlcNAc
# Method in brief: as §1
# GalNAc(b1-4)Gal(b1-4)Glc = target: GalNAc(b1-4)Gal(b1-4)Glc
# Method in brief: as §1
# GalNAc(b1-4)GlcNAc = target: GalNAc(b1-4)GlcNAc
# Method in brief: as §1
# GalNAc(b1-4)GlcNAc6S = target: GalNAc(b1-4)GlcNAc6S
# Method in brief: as §1
# [19] = target: GlcA3S(b1-3)Gal(b1-4)GlcNAc(b1-2)Man
# Method in brief: as §1
# [20] = target: GalNAc(a1-3)GalNAc(b1-3)Gal(a1-4)Gal(b1-4)GlcNAc
# Method in brief: as §1
# GlcA(b1-3)GlcNAc = target: GlcA(b1-3)GlcNAc
# Method in brief: as §1
# [21] = target: GlcNAc(a1-4)Gal(b1-3)GlcNAc
# Method in brief: as §1
# [22] = target: GlcNAc(a1-4)Gal(b1-4)GalNAc
# Method in brief: as §1
# Kdn(a2-3)Gal(b1-4)GlcNAc = target: Kdn(a2-3)Gal(b1-4)GlcNAc
# Method in brief: as §1
# [23] = target: Man(a1-2)Man(a1-6)[Man(a1-3)]Man(a1-6)[Man(a1-2)Man(a1-2)Man(a1-3)]Man(b1-4)GlcNAc(b1-4)GlcNAc
# Method in brief: as §1
# [24] = target: Neu5Ac(a2-3)Gal(b1-3)GalNAc
# Method in brief: as §1
# [25] = target: Neu5Ac(a2-3)Gal(b1-3)GalNAc(b1-4)[Neu5Ac(a2-8)Neu5Ac(a2-3)]Gal(b1-4)Glc
# Method in brief: as §1
# [26] = target: Neu5Ac(a2-6)Gal(b1-3)GlcNAc(b1-3)[Gal(b1-4)GlcNAc(b1-6)]Gal(b1-4)Glc
# Method in brief: as §1
# Neu5Ac(a2-6)GalNAc = target: Neu5Ac(a2-6)GalNAc
# Method in brief: as §1
# [27] = target: Neu5Ac(b2-6)Gal(b1-4)GlcNAc
# Method in brief: as §1
binder,measurement,setting,value
B1,glycan array binding signal (z-score),[1],4.3
same,glycan array binding signal (z-score),[2],-1.02
same,glycan array binding signal (z-score),[3],3.02
same,glycan array binding signal (z-score),[4],2.95
same,glycan array binding signal (z-score),[5],-0.19
same,glycan array binding signal (z-score),[6],2.99
same,glycan array binding signal (z-score),[7],-0.513
same,glycan array binding signal (z-score),[8],-0.038
same,glycan array binding signal (z-score),[9],-0.009
same,glycan array binding signal (z-score),[10],-1.15
same,glycan array binding signal (z-score),[11],0.402
same,glycan array binding signal (z-score),Gal(a1-3)Gal,-0.172
same,glycan array binding signal (z-score),[12],-0.45
same,glycan array binding signal (z-score),Gal(b1-3)GlcNAc,-0.226
same,glycan array binding signal (z-score),[13],0.425
same,glycan array binding signal (z-score),[14],3.27
same,glycan array binding signal (z-score),[15],2.68
same,glycan array binding signal (z-score),[16],2.67
same,glycan array binding signal (z-score),[17],1.21
same,glycan array binding signal (z-score),[18],-0.565
same,glycan array binding signal (z-score),Gal(b1-6)Gal,-0.589
same,glycan array binding signal (z-score),Gal3S(b1-4)GlcNAc,1.21
same,glycan array binding signal (z-score),Gal3S6S(b1-4)GlcNAc,0.23
same,glycan array binding signal (z-score),Gal6S(b1-4)Glc,-0.3
same,glycan array binding signal (z-score),GalNAc(b1-3)GalNAc,-0.453
same,glycan array binding signal (z-score),GalNAc(b1-3)GlcNAc,-0.162
same,glycan array binding signal (z-score),GalNAc(b1-4)Gal(b1-4)Glc,1.03
same,glycan array binding signal (z-score),GalNAc(b1-4)GlcNAc,0.482
same,glycan array binding signal (z-score),GalNAc(b1-4)GlcNAc6S,0.16
same,glycan array binding signal (z-score),[19],-1.64
B2,glycan array binding signal (z-score),[20],-0.377
same,glycan array binding signal (z-score),GlcA(b1-3)GlcNAc,-0.361
same,glycan array binding signal (z-score),[21],-0.377
same,glycan array binding signal (z-score),[22],-0.384
same,glycan array binding signal (z-score),Kdn(a2-3)Gal(b1-4)GlcNAc,-0.381
same,glycan array binding signal (z-score),[23],-0.376
same,glycan array binding signal (z-score),[24],-0.385
same,glycan array binding signal (z-score),[25],-0.382
same,glycan array binding signal (z-score),[26],-0.383
same,glycan array binding signal (z-score),Neu5Ac(a2-6)GalNAc,-0.383
same,glycan array binding signal (z-score),[27],-0.388
